Test results taken from PubChem BioAssay.
Calls of active or inactive are those of the source. Cut-off read from the data, not from the text of the source: active = inhibition above about 44%; inactive = the rest.

molecular target: Steroidogenic factor 1 (Homo sapiens) (UniProt Q13285); experiment: SF1 (NR5A1) inverse agonists, counter-screen for LRH-1 inverse agonist project, cell-based, luminescence, high throughput (AID 651614); details: cell-based SF1 luciferase reporter, at 3.6 µM, active compounds read high;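 note: cells cotransfected with StAR promoter reporter and SF1 expression vector; 0% = vehicle on cells with receptor and 100% = vehicle on cells lacking receptor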
Sequence (Q13285 whole entry, looked up): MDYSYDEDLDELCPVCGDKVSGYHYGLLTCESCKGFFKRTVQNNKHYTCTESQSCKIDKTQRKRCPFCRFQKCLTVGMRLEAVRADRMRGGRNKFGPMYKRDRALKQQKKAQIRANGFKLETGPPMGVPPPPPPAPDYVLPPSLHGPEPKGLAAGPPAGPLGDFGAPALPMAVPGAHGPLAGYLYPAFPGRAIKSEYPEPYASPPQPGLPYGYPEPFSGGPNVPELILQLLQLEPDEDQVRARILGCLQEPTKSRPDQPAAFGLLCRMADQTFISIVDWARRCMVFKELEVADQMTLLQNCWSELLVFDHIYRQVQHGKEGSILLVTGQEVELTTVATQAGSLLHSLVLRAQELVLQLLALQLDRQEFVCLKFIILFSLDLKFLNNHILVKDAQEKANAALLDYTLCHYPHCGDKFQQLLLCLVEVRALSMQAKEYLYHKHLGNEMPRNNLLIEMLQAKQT

| SMILES | inhibition |
| --- | --- |
| CC(C)C(=O)N1CCN(c2ccc(NC(=O)c3ccc([N+](=O)[O-])o3)cc2)CC1 | 60.5% (active) |
| S=C(NCCc1ccccc1)Nc1cccc2cnccc12 | 47.5% (active) |
| CCn1c2ccccc2c2cc(/C=N/n3c(C)nnc3C)ccc21 | 38.5% (inactive) |
| COc1ccc(NC(=O)CSc2sc3c(O)cc(=O)[nH]c3c2C#N)c(OC)c1 | 47.3% (active) |
| O=C(c1ccc([N+](=O)[O-])o1)N1CCc2ccccc21 | 59% (active) |
| CC(C)c1ccc(NC(=O)CSc2nc(=O)[nH]c3c2CCCC3)cc1 | 47.3% (active) |
| COc1ccc(S(=O)(=O)Nc2ccc(CC#N)cc2)cc1 | 29.7% (inactive) |
| OC[C@@H]1CN(Cc2ccc(-c3ccccc3)cc2)C[C@H](n2cnc3c(NCc4ccco4)ncnc32)O1 | 65% (active) |
| CN1c2ccccc2C(C)(C)C12C=Nc1c(cc(N3CCOCC3)c3ccccc13)O2 (stereo not given) | 21.1% (inactive) |
| O=C(COC(=O)c1ccc(Br)cc1)Nc1ccccc1Br | 50.1% (active) |
| COc1cc(N)c(Cl)cc1C(=O)OCC(=O)N1c2ccccc2NC(=O)C1(C)C | 11.5% (inactive) |
| CCC(=O)N1CCN(c2ccc(Cl)cc2NC(=O)c2ccc([N+](=O)[O-])o2)CC1 | 61.9% (active) |
| Cn1cccc1C(=O)OCC(=O)NCCCc1ccccc1 | 44.4% (active) |
| Cc1cc(/C=N/n2cnnc2)c(C)n1-c1ccc(OCc2ccc(Cl)cc2)cc1 | 48.3% (active) |
| Cc1cc(N2CCN(c3nc4ccccc4s3)CC2)n2ncnc2n1 | 54.6% (active) |
| COc1cc(OC)cc(C(=O)N[C@H](C(=O)OCC(=O)Nc2ccc3c(c2)OCO3)C(C)C)c1 | 45.9% (active) |
| Cn1c2c(c(=O)n(C)c1=O)C(C(F)(F)F)(C(F)(F)F)N=C(CCC1CCCCC1)N2 | 49.6% (active) |
| Cc1cc(S(=O)(=O)NCc2ccncc2)c(C)cc1Br | 38.6% (inactive) |
| CSCc1c(C(=O)Nc2ccccc2N2CCOCC2)oc2ccccc12 | 62.5% (active) |
| Cc1cc(OCC(=O)NCc2cccnc2)c2c(C)c(C)c(=O)oc2c1 | 50.5% (active) |

| SMILES | inhibition |
| --- | --- |
| COc1ccc(C(=O)Nc2cnccn2)cc1[N+](=O)[O-] | 26.4% (inactive) |
| Fc1ccc(Br)cc1SCCc1ccncc1 | 34.9% (inactive) |
| CCC(C)n1c(SCC(=O)NCCc2ccc(S(N)(=O)=O)cc2)nc2ccsc2c1=O (stereo not given) | 52.6% (active) |
| O=C(Nc1ccc(F)cc1)C(c1cc2ccccc2o1)N1CCN(c2cccc(C(F)(F)F)n2)CC1 (stereo not given) | 35.4% (inactive) |
| COc1cc(C2CC(=O)c3c([nH]c(C(=O)OCCOC(C)C)c3C)C2)cc(OC)c1OC (stereo not given) | 56.8% (active) |
| COc1ccc(/C=N/n2c(SC)nnc2-c2ccccc2)c(OC)c1OC | 54.4% (active) |
| Cc1ccc(NNC(N)=S)cc1Cl | 50.5% (active) |
| COc1ccc(N2CCN(C(=O)CSc3nnc(-c4cc5ccccc5cc4O)n3C)CC2)cc1 | 58.3% (active) |
| Cc1ccc(/C=C/S(=O)(=O)NCC(=O)OCC(=O)Nc2c(F)cccc2F)cc1 | 55.4% (active) |
| CCN(CC)CC(=O)Nc1ccc(-c2nc3cc(NC(=O)CN(CC)CC)ccc3o2)cc1 | 39.6% (inactive) |
| COC(=O)c1ccc(NC(=O)CN2CCN(S(=O)(=O)c3cc(Cl)ccc3OC)CC2)cc1 | 57.5% (active) |
| CCc1ccccc1NC(=O)CSc1nnc([C@@H](NC(=O)OC(C)(C)C)C(C)CC)o1 (stereo not given in full) | 30.1% (inactive) |
| CS(=O)(=O)N1Cc2cc(C(=O)NCC3CC3)nc(-c3cccc(-c4cccnc4)c3)c2[C@@H]1CCO | 47.5% (active) |
| Cc1cccc(NC(=O)COC(=O)Cc2cccs2)c1C | 46.9% (active) |
| NC(=O)COc1ccc2c3c(c(=O)oc2c1)CCCCC3 | 41.6% (inactive) |
| COCCSc1ccccc1C(=O)NCc1ccc2c(c1)OCO2 | 48.9% (active) |
| Cc1cc(-c2nnc(SCC(=O)Nc3cccc(C)c3C)n2N)n[nH]1 | 48.2% (active) |
| CCc1ccccc1NC(=O)CSc1nnc([C@@H](NC(=O)OC(C)(C)C)C(C)C)o1 | 45.9% (active) |
| CC1(c2ccc3ccccc3c2)NC(=O)N(CC(=O)N2CCN(Cc3ccc(C#N)cc3)CC2)C1=O (stereo not given) | 62.4% (active) |
| Cc1cc(OCC(=O)Nc2nccs2)c2c(C)cc(=O)oc2c1 | 55.3% (active) |
